Our source for the Potency and activity change, negative = inhibition values is PubChem BioAssay (NCATS).

Inconclusive results are not listed. Some compounds were tested as several samples or in several runs, with calls that do not always agree. A number with no mark means an inactive call. The source made the active and inactive calls. Calls come from the whole dose curve; as a rule, active = well fitted inhibition curve with a large enough effect; inconclusive = small, poorly fitted or top-dose-only effect; inactive = no such curve, though single readings can be large or run the other way.
% is set by controls: 0 for no effect and ±100 for the full control effect; potency is the fitted concentration of half-maximal effect.

Chain of Cytochrome P450 3A4 (Homo sapiens) (P08684 whole entry, looked up): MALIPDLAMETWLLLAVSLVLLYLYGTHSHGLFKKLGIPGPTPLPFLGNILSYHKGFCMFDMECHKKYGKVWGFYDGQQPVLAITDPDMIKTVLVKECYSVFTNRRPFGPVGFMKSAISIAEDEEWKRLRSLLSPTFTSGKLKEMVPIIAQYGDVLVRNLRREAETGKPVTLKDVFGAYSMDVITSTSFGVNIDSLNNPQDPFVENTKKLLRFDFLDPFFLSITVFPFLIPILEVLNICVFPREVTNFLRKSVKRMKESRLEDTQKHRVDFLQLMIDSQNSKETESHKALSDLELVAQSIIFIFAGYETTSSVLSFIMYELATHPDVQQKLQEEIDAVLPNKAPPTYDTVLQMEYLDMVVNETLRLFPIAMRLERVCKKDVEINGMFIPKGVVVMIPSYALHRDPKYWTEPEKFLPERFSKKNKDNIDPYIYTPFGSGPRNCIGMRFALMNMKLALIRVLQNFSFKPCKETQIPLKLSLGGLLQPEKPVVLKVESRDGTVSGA

The target of this assay is Cytochrome P450 3A4 (Homo sapiens) (UniProt P08684). Briefly: qHTS Assay for Inhibitors and Substrates of Cytochrome P450 3A4 (AID 884). Note: nearly all actives have a fitted effect of over 50% in size. The following applies: recombinant CYP3A4, Luciferin-PPXE luminescence; series mostly up to 57.1 µM. The protocol:
NIH Molecular Libraries Screening Centers Network [MLSCN]
NIH Chemical Genomics Center [NCGC]
The P450 gene superfamily is involved in the metabolism and clearance of xenobiotics. This assay used human CYP3A4 to measure the dealkylation of luciferin-6' phenylpiperazinylyl (Luciferin-PPXE; […]) to luciferin. The luciferin is then measured by luminescence after the addition of a luciferase detection reagent. Luciferin-PPXE concentration in the assay was equal to its KM for CYP3A4. Inhibitors and some substrates limit the production of luciferin, and decrease measured luminescence.
NCGC Assay Protocol Summary:
Two uL of enzyme and substrate mix (final concentrations: 20nM CYP3A4, 25uM Luciferin-PPXE, 200mM KPO4) were dispensed into a white, solid bottom 1536-well microtiter plate. 23nL of compound was transferred by a pin tool. The plate was incubated at RT for 10 min. Two uL of an NADPH regeneration solution (Promega supplied reagent) was dispensed and the reaction was allowed to continue for 60 min at RT. Then the reaction was stopped by reconstituted luciferin detection buffer. After another 20 min of incubation the plate was read on the ViewLux (Perkin Elmer) at 60 sec exposure and 2x2 binning. This protocol was carried out with Promega-Glo reagents and further information can be found at http://www.promega.com/tbs/tb325/tb325.pdf. Data were normalized to the to AC100 inhibition (57 uM ketoconazole).
Keywords: P450, CYP3A4, Luciferase, MLSMR, MLSCN, NIH Roadmap, qHTS, NCGC
With `CCCCCCN(C(=O)CCCCCN1C(=O)NC(c2ccc(-c3ccccc3)cc2)C(C(=O)OCc2ccccc2)=C1C)C(C(=O)NCCCC)c1ccc(OCC(=O)OC)cc1` (stereo not given), the Potency was 10 µM (active).
On the same count and under the same terms, under `COc1ccc(C(=O)C2C3C4COC(O4)C(=O)C3C3C=Cc4ccccc4N32)c(OC)c1` (stereo not given) stands 31.6 µM (active).
As to `COc1ccc(C#CC2C=CC(OC(C)=O)C(COC(C)=O)O2)cc1` (stereo not given), the activity change, negative = inhibition is -3.53% [at 11.4 µM] and the Potency is 2.51 µM (active).
On to `COC(=O)c1ccc(C(NC(=O)OCc2ccccc2)/C(I)=C/[C@@H](C)C(=O)Nc2ccccc2)cc1` (stereo not given in full), for which the Potency was 2 µM (active).
For the compound `C[C@@H]1C=C[C@](Cc2ccccc2)(C(=O)NCCN2CCOCC2)N1C(=O)c1ccccc1`, the Potency is 5.01 µM (active).
For `CCC1=C(OC(=O)N(CC)CC)N2C(=O)OC(=NCCOC)[C@]2(Cc2ccccc2)[C@H]2C1=CC[C@H]1C(=O)N(C)C(=O)[C@H]12`, the Potency is 7.94 µM (active).
Regarding `COC(=O)C1=C(C)N(Cc2ccccc2)C2=C3C(=O)N(C)C(=O)C3[C@@](O)(C(=O)OC)C(=O)N2C1c1ccccc1` (stereo not given in full), the activity change, negative = inhibition was -21.3% [at 11.4 µM].
For `CCC1=C(OC(=O)N(CC)CC)N2C(=O)OC(=NCC3CC3)[C@]2(Cc2ccccc2)[C@H]2C1=CC[C@H]1C(=O)NC(=O)[C@H]12`, the Potency is 2 µM (active).
Same read-out and setting: under `CCCCCCN(C(=O)CCCCCN1C(=O)NC(c2ccc([N+](=O)[O-])cc2)C(C(=O)OCc2ccccc2)=C1C)C(C(=O)NCCCC)c1ccc(OCC(=O)OC)c(C(=O)OC)c1` (stereo not given) stands 2 µM (active); under `CC(=O)N1C2(C=CC1(C)C(=O)NCCN1CCOCC1)CCCCC2` (stereo not given), 10 µM (active).
Still for that read-out and setting: the result for `C=CCC1C=CC(Oc2ccc(F)cc2C)C(CO)O1` (stereo not given) reads 3.98 µM (active).
As for `CC1CCC(C(=O)O)NC1c1cccc(N2CCOCC2)c1` (stereo not given), the activity change, negative = inhibition was -10.3% [at 11.4 µM].
With `COC(=O)c1ccc(C23CC4(C2)[C@H](CN(Cc2ccc(-c5ccccc5)cc2)[C@@H]4c2ccccc2)C3c2ccc(Cl)nc2)cc1` (stereo not given in full), the Potency result is “inactive”.
As for `C#CC(C)OC(=O)c1nnc2c3ccccc3n(COC)c2n1` (stereo not given), the activity change, negative = inhibition is -23.2% [at 11.4 µM].
On to `C=C1C2CC[C@@]3(C)C(c4ccoc4)OC(=O)C[C@@]13OC1CC(OC(C)=O)C(C)(C)C(CC(=O)OC)[C@@]12C` (stereo not given in full), for which the Potency was 1.26 µM (active).
`O=C1C=C[C@@H](O)[C@@H]2[C@H]3C(=O)N(c4ccc(F)cc4F)C(=O)[C@@H]3CC[C@@H]12`: the activity change, negative = inhibition was -59.6% [at 11.4 µM].
Regarding `C#CCCCO/N=C1/C[C@@H](O)[C@@H](O)[C@@H]2[C@H]3C(=O)N(c4ccc(F)cc4F)C(=O)[C@@H]3CC[C@H]12`, the Potency is 3.98 µM (active).
The same measure, in the same setting: under `COc1ccc(O[C@H]2C=C[C@@H](c3ccccc3)O[C@H]2COC(=O)CC/C(C)=N/OCC[C@@H]2C=C[C@H](OC(C)=O)[C@H](COC(C)=O)O2)cc1` stands 3.98 µM (active).
Still for that read-out and setting: the result for `COCCN=C1OC(=O)N2C(=O)C3=C4C(C[C@H]5C(=O)N(c6ccccc6)C(=O)[C@H]5[C@H]4[C@@]12Cc1ccccc1)[C@H]1C(=O)N(c2ccccc2)C(=O)[C@H]1[C@H]3C` (stereo not given in full) reads 5.01 µM (active); that for `CCCNC(=O)OC[C@@H]1O[C@H](CCO/N=C(\C)CCC(=O)OC[C@@H]2O[C@H](c3ccccc3)C=C[C@@H]2Oc2ccc(OC)cc2)C=C[C@@H]1Oc1ccc(OC)cc1`, 5.01 µM (active).
The same measure, in the same setting: under `CC(Cc1ccccc1)C(=O)NCCc1c[nH]c2ccccc12` (stereo not given) stands 2.51 µM (active); under `NC(=O)c1cc[n+](CC2=C(C(=O)O)N3C(=O)C(NC(=O)C(c4ccccc4)S(=O)(=O)[O-])C3SC2)cc1` (stereo not given), “inactive”; under `COC(=O)C1(C)C=CCN1C(=O)c1ccccc1` (stereo not given), “inactive”.
On to `CCC(=O)CC(NC(=O)OC)c1ccc(F)cc1` (stereo not given), for which the activity change, negative = inhibition is -17.9% [at 11.4 µM].
Turning to `O=C1[C@H]2[C@H]3[C@H](O)[C@H](O)C/C(=N/OCc4ccccc4)[C@@H]3CC[C@@H]2C(=O)N1Cc1ccc2c(c1)OCO2`, the Potency was 2 µM (active).
Same read-out and setting: under `COCCNC(=O)[C@H](C)[C@@H]1C[C@@]1(C)[C@@H](NC(=O)OCc1ccccc1)c1ccccc1` stands 7.94 µM (active); under `O=C1C(Cl)=C(NC2CCc3ccccc32)C(=O)c2ncccc21` (stereo not given), 1.58 µM (active); under `COC(=O)c1cccc(C23CC4(C2)[C@H](CN(Cc2cccnc2)[C@@H]4c2ccccc2)C3c2ccc(C(F)(F)F)cc2)c1` (stereo not given in full), 2.51 µM (active).
On the same count and under the same terms, under `COc1cc2c(C=O)c3c4c(cc(OC)c(OC)c4c2cc1OC)CCN3C` stands 2 µM (active).
Regarding `O=C(/C=N/O)NCCCCNC(=O)/C=N/O`, the activity change, negative = inhibition is -14.7% [at 11.4 µM].
Regarding `C[C@]12CCC(=O)C=C1CCC1C2C(O)C[C@]2(C)C1CC[C@]2(O)C(=O)COC(=O)CCC(=O)O` (stereo not given in full), the Potency entry was “inactive”.
Still for that read-out and setting: under `CCCNC(=O)OC[C@H]1O[C@@H](CCO/N=C\[C@@H](NS(=O)(=O)c2ccc(C)cc2)[C@H](C)/C=C\CC(=O)OC)C=C[C@@H]1Oc1ccc(OC)cc1` stands 3.16 µM (active).
Still for that read-out and setting: under `CCC1=C(OC(=O)N(CC)CC)N2C(=O)OC(=NCC(=O)OC)[C@]2(Cc2ccccc2)[C@H]2C1=CC[C@H]1C(=O)N(c3ccccc3)C(=O)[C@H]12` stands 3.16 µM (active); under `Cc1ccc(S(=O)(=O)N[C@H]2COC(=O)C/C=C\[C@H](C)[C@@H](NS(=O)(=O)c3ccc(C)cc3)COC(=O)C/C=C\[C@@H]2C)cc1`, 3.98 µM (active).
On the same count and under the same terms, the result for `CC1C(NC(=O)/C(=N/OC(C)(C)C(=O)O)c2csc(N)n2)C(=O)N1S(=O)(=O)O` (stereo not given) reads “inactive”; that for `CC(=O)OCC1OC(C#Cc2ccccc2)C=CC1OC(C)=O` (stereo not given), 3.98 µM (active).
For `CCCCCCN(C(=O)CCCCCN1C(=O)NC(c2ccc(C3CCCCC3)cc2)C(C(=O)OCc2ccccc2)=C1C)C(C(=O)NCCCC)c1ccc(OCC(=O)OC)c(C(=O)OC)c1` (stereo not given), the Potency is 2 µM (active).
Still for that read-out and setting: under `COC(=O)c1ccc(C(NC(=O)OCc2ccccc2)/C(C)=C/[C@@H](C)C(=O)N2CCN(C)CC2)cc1` (stereo not given in full) stands 1.26 µM (active); under `COC(=O)N1[C@H](Cc2ccccc2)C=C[C@]1(C)C(=O)NCc1ccccn1`, 7.94 µM (active).
